Results from PubChem BioAssay (NCI).
About 83,000 compounds went through this panel and 20% of them were active in at least one assay; those are over-represented in the sample as a whole.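 A percent growth of 40 corresponds to 60% growth inhibition; 0 means no net growth; -100 means all cells died. Active threshold: below 10.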 A number with no mark means an inactive call. The source made the active and inactive calls.

Each compound was assayed on HL-60(TB) leukemia (assay: NCI-60 one-dose screen, 48 h (100 = growth as untreated, 0 = no growth, -100 = all killed)). Conditions: 10 µM unless noted.

| Compound | growth |
| --- | --- |
| CSc1nc(N)c2[nH]c(-c3cc4ccccc4[nH]c3=O)nc2n1 | 88.8% |
| COc1ccc2c(c1)c(-c1ccc(-c3cn(C)c4ccc(OC)cc34)[nH]1)cn2C | -24.7% (active) |
| COc1cc(Cc2cc(-c3ccc(Cl)cc3)n[nH]c2=O)ccc1O | 93.5% |
| O=C(Nc1ccc(-n2ccc3c(NC(=O)c4ccccc4)ncnc32)cc1)Nc1ccc(Cl)c(C(F)(F)F)c1 | 15.3% |
| c1ccc(CC(NCCNC(Cc2ccccc2)c2ccccc2)c2ccccc2)cc1 (stereo not given) | -0.655% (active) |
| COc1ccc2[nH]cc(C3(c4c[nH]c5ccc(OC)cc45)C(=O)Nc4ccc(F)cc43)c2c1 | -40.3% (active) |
| O=c1cc(-c2ccc3c(c2)OCCO3)oc2cc(Cl)ccc12 | 110% |
| Nc1ccc2c(S(=O)(=O)O)ccc(S(=O)(=O)O)c2c1 | 76.2% |
| COc1cc(/C=C\C(C)=N\Nc2ccccc2)ccc1O | 3.74% (active) |
| CCOC(=O)c1sc2nc(-c3cccc(O)c3)nc(N3CCOCC3)c2c1C | 78.3% |
| Cc1ccc(N=C=C(c2ccccc2)c2ccccc2)cc1 | 18.6% |
| COc1ccc(NC2=C(I)C(=O)c3ncccc3C2=O)cc1 | -47.5% (active) |
| O=C(NS(=O)(=O)c1ccccc1)n1cc(-c2ccncc2)c(-c2cc(O)cc(Cl)c2)n1 | 103% |
| CCCCCCCCCCCCCCCCOc1ccccc1NC(=O)CC(C)=O | 98% |
| Cc1ccc(NC(=O)c2ccc(CN3CCN(C)CC3)cc2)cc1Nc1nc(-c2cccnc2)cs1 | 57.9% |
| Cc1cc2c(-c3nc4ccccn4c3N)c(O)c(O)cc2c(O)c1-c1c(C)cc2c(-c3nc4ccccn4c3N)c(O)c(O)cc2c1O | 9.95% (active) |
| Cc1nc2cc(Nc3nc(Cl)nc(Nc4ccc(F)cc4)n3)ccc2n1Cc1ccccc1 | 53.2% |
| CC1Cc2cc(F)ccc2-n2cccc21 (stereo not given) | 111% |
| O=C(c1ccc(Cl)cc1Cl)N1c2ccccc2Sc2ccccc21 | 35.8% |
| CCOC(=O)c1c(C)c2c(n1Cc1ccccc1)CSc1cc(C#N)c(=O)[nH]c1-2 | 76.8% [100 µM] |

| Compound | growth |
| --- | --- |
| COc1ccc2c(c1)NC(=O)CN2c1nc(NC2CC2)nc2ccccc12 | -5.55% (active) |
| O[C@@H]1CCO[C@H](c2ccc3ccccc3c2)C1 | 102% |
| Cc1ccc(C)c2c1C(O)(C#Cc1ccccc1)c1ccccc1C2(O)C#Cc1ccccc1 (stereo not given) | 35.6% |
| CCCc1n(Cc2ccc3ccccc3n2)cc[n+]1Cc1ccc2ccccc2n1 | -31.2% (active) |
| CC1(C)OC2[C@@H](CNC(=O)NC(=O)NC(=O)CI)O[C@@H](n3cnc4c(NC(=O)Nc5ccccc5)ncnc43)[C@H]2O1 (stereo not given in full) | 77.2% |
| CCOC(=O)c1ccc(NC(=O)N2CC(C)OC(C)C2)cc1 (stereo not given) | 92.8% |
| O=C1c2cccc3cccc(c23)C(=O)N1N1C(=O)c2cccc3c(N4CCNCC4)ccc(c23)C1=O | 64.7% |
| O=C(Nc1ccccc1CNc1nc(Nc2ccc(OCCN3CCCC3)cc2)ncc1Cl)NC1CCCCC1 | 99.9% |
| C[C@@H]1N=C(c2ccc3ccccc3c2)Nc2nc3ccccn3c2C1=O | -6.75% (active) |
| CCN1CCC2(CC1)NC(=O)c1c(c3ccc(Cl)c(Cl)c3n1C)C2C#N (stereo not given) | 30.2% |
| COc1cc2oc(-c3cccc(C(=O)Nc4ccc(C)cc4)c3)cc(=O)c2c(OC)c1OC | 7.26% (active) |
| Cc1cnc(Nc2ccc(N3CCN(C)CC3)cc2)nc1Nc1ccc(Cl)c(NS(=O)(=O)C(C)(C)C)c1 | -13.4% (active) |
| COC(=O)c1c2c(c(C)[n+]([O-])c1C)C(=O)C=C(NCc1ccccc1)C2=O | -31.4% (active) |
| CNc1ncc(-c2ccc(C(F)(F)F)cc2)c(NC2CCCCCC2)n1 | 57% |
| O=C(/C=C/c1cccs1)Nc1ncc(Cc2ccc(Cl)c(Cl)c2)s1 | 14% |
| COc1cccc(-c2nn(-c3ccccc3)cc2-c2ccnc(NCCCNS(=O)(=O)c3ccc(Br)cc3)c2)c1 | 43.3% |
| Cc1cccc([N+](=O)[O-])c1I | 143% |
| COc1ccc(/C=C/c2c(C(=O)/C=C/c3ccccc3)c(C)nc3ccccc23)cc1 | 6.07% (active) |
| Cc1nc2sc(C(=O)Nc3cccc4ccccc34)c(N)c2cc1C(O)c1ccccc1 (stereo not given) | -55.1% (active) |
| O=C(NCc1ccccc1)C(Cl)Cl | 95.9% |
